According to the supplement of paper PMC3545927:
Some of the results follow. No count for the full screen is at hand.

Target: furin, P09958
Assay: furin cleavage Z-score vs untreated control; higher = more cleavage, active = 3.5 or more, inactive = 1 or less, 8 variable residues between constant flanks
Experimental: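 Multiplexed peptide-cDNA fusion cleavage assay. 8-mer variable peptides flanked by constant Cys-Ala (N-term) and Ala-Gly-Asn-Ala-Ser-Ala-Ser-Ala (C-term) and conjugated to a cDNA oligonucleotide were bead-immobilised via the N-terminus. They were treated with purified furin at a 1:10 enzyme:substrate ratio in 50 mM HEPES pH 7.5, 1 mM CaCl2, 100 mM NaCl for 7.5, 15 or 30 min. Released cDNA was counted by next-generation sequencing, and log counts versus no-furin controls were lowess-adjusted and converted to robust Z-scores.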

Chain of furin, P09958 (P09958 whole entry): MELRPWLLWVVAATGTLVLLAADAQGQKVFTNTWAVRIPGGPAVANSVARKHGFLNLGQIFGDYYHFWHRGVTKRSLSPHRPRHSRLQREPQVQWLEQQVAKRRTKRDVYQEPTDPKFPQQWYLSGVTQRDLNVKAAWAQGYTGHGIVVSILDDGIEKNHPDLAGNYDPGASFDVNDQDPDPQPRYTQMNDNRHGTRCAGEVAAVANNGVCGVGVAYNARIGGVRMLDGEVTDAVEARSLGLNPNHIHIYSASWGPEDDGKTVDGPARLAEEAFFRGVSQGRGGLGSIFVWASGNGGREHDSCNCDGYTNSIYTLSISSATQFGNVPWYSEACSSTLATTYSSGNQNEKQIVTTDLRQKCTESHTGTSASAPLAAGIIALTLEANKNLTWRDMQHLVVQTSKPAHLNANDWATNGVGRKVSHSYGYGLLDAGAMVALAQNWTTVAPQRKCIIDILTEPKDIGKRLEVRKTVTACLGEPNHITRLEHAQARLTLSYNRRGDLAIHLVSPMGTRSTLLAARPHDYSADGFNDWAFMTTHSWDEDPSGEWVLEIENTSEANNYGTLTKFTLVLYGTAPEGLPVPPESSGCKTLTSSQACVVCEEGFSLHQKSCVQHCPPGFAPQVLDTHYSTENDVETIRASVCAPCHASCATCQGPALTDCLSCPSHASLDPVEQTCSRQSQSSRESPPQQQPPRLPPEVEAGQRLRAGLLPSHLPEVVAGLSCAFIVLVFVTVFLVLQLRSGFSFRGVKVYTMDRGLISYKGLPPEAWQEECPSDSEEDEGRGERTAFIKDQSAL

Sequence | furin cleavage Z-score (7.5 min) | furin cleavage Z-score (15 min) | furin cleavage Z-score (30 min)
CANLVYSTTSAGNASASA [HC1388] | 1.17 | -0.567 (inactive) | 1.86
CATTPCSFSWAGNASASA [HC1887] | -1.16 (inactive) | -1.65 (inactive) | 0.982 (inactive)
CAKVPAAYAAAGNASASA [HC780] | 0.0632 (inactive) | -0.0412 (inactive) | -3.37 (inactive)
CARARRTTIYAGNASASA [FS-3151] | -0.153 (inactive) | 1.46 | 4.35 (active)
CARARRTLGHAGNASASA [FS-1684] | 6.43 (active) | 8.11 (active) | 7.53 (active)
CALTKRLKRHAGNASASA [FS-689] | 12.6 (active) | 12.3 (active) | 9.95 (active)
CARARRDDPHAGNASASA [FS-2888] | 5.71 (active) | 7.99 (active) | 5.78 (active)
CAYTTGPCTPAGNASASA [HC1193] | -1.22 (inactive) | 0.109 (inactive) | -1.36 (inactive)
CALSPGALVVAGNASASA [HC1104] | -0.255 (inactive) | 1.25 | 0.572 (inactive)
CAVVCNSMSYAGNASASA [HC98] | -1.2 (inactive) | 0.223 (inactive) | -0.488 (inactive)
CAEGVFTGLTAGNASASA [HC940] | -0.801 (inactive) | 0.108 (inactive) | -0.239 (inactive)
CAEGVTSTWVAGNASASA [HC2176] | 0.155 (inactive) | -0.512 (inactive) | 0.24 (inactive)
CAGPVIQMYTAGNASASA [HC708] | -1.34 (inactive) | -0.0874 (inactive) | 0.0794 (inactive)
CAEAKRGSSSAGNASASA [FS-2476] | -2.29 (inactive) | -0.0771 (inactive) | 0.074 (inactive)
CARARRTKRHAGNASASA [FS-1255] | 11.2 (active) | 11.8 (active) | 8.26 (active)
CARKQRKKKAAGNASASA [FS-1262] | 0.332 (inactive) | 1.6 | 1.96
CARSQPRGRRAGNASASA [HC188] | 4.16 (active) | 5.3 (active) | 4.87 (active)
CAFSQRRKRRAGNASASA [FS-775] | 6.61 (active) | 5.92 (active) | 6.42 (active)
CALRKRRKRKAGNASASA [FS-1030] | 10.7 (active) | 11.4 (active) | 9.12 (active)
CARSQRRKKAAGNASASA [FS-865] | 4.39 (active) | 4.99 (active) | 5.15 (active)
CAYTNVDQDLAGNASASA [HC711] | -0.889 (inactive) | -0.433 (inactive) | -0.26 (inactive)
CALTVPASAYAGNASASA [HC253] | 0.273 (inactive) | -0.258 (inactive) | 0.0356 (inactive)

Sequence | furin cleavage Z-score (7.5 min) | furin cleavage Z-score (15 min) | furin cleavage Z-score (30 min)
CAGPRRPMRPAGNASASA [FS-785] | 0.568 (inactive) | -0.102 (inactive) | -1.31 (inactive)
CACGDIINGLAGNASASA [HC657] | -0.652 (inactive) | -0.156 (inactive) | 0.306 (inactive)
CAENDTDVFVAGNASASA [HC426] | -0.537 (inactive) | 0.514 (inactive) | -0.867 (inactive)
CAEMPRDRRRAGNASASA [FS-325] | -1.37 (inactive) | -0.519 (inactive) | -0.0256 (inactive)
CALRFRRKRRAGNASASA [FS-826] | 11.4 (active) | 12.4 (active) | 10.4 (active)
CACRKRRKRCAGNASASA [FS-17] | 4.55 (active) | 0.934 (inactive) | 1.07
CARCQRDAMCAGNASASA [FS-2651] | -1.14 (inactive) | 0.877 (inactive) | 1.14
CAVRNRRKRKAGNASASA [FS-1434] | 8.59 (active) | 9.19 (active) | 8.05 (active)
CAAPPRRKRRAGNASASA [FS-976] | 7.74 (active) | 7.56 (active) | 5.8 (active)
CALRFCALARAGNASASA [HC620] | 1.83 | 0.507 (inactive) | -0.572 (inactive)
CALREEVSFRAGNASASA [HC1231] | -0.828 (inactive) | -0.657 (inactive) | -0.791 (inactive)
CAGRSEFKRCAGNASASA [FS-1331] | -0.855 (inactive) | -0.736 (inactive) | -0.471 (inactive)
CATGCVVIVGAGNASASA [HC999] | 0.288 (inactive) | -0.105 (inactive) | 1.66
CATTPCCGSWAGNASASA [HC74] | -2.07 (inactive) | -0.069 (inactive) | -1.52 (inactive)
CAEFTLLTRIAGNASASA [FS-988] | -0.861 (inactive) | -1.86 (inactive) | 0.256 (inactive)
CALRFRRKRKAGNASASA [FS-825] | 9.84 (active) | 11 (active) | 8.47 (active)
CALIFCHSKKAGNASASA [HC856] | -0.592 (inactive) | -0.736 (inactive) | -0.784 (inactive)
CAMEEMSQHLAGNASASA [HC8] | 1.27 | 1.33 | 0.916 (inactive)
CAAAILRRHVAGNASASA [HC1110] | -1.81 (inactive) | 1.42 | 1.16
CALASHPKRAAGNASASA [FS-1355] | -0.0202 (inactive) | 0.46 (inactive) | -0.107 (inactive)
CAAAIREKRAAGNASASA [FS-153] | 10.5 (active) | 11.2 (active) | 8.65 (active)
CALADREKRAAGNASASA [FS-683] | 5.37 (active) | 7.31 (active) | 4.83 (active)
